Chronic BCR inh – qHTS Assay to Find Inhibitors of Chronic Active B-Cell Receptor Signaling; 0.05% of 340,000 active; ABC-DLBCL IkBa-CBG/CBR reporter, luminescence ratio, 4 h; Potency, µM (doses to about 46.1 µM), hits mostly inhibitors; active means well fitted inhibition curve with a large enough effect in the signal ratio, with a control signal flat, not every such curve was filed as active; inconclusive means small, poorly fitted or top-dose-only effect, or effect the other way, or a change in a side signal; the % refers to the signal ratio
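TMD8 ABC-DLBCL cells carrying doxycycline-inducible green luciferase fused to IkappaBalpha plus unfused red luciferase were exposed to compounds (up to 46 uM) for 4 hrs at 37C. Activity came from the overlap-corrected green/red luminescence ratio.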
12-LOX inh – Primary qHTS assay for inhibitors of human arachidonate 12S-lipoxygenase (ALOX12): Round 2; purified 12hLO, xylenol orange hydroperoxide absorbance; Potency, µM (top dose mostly 108 µM), most hits filed as inhibitors; 1.1% of 580,000 active; AID 1671190, 2021; active means well fitted inhibition curve with a large enough effect; inconclusive means small, poorly fitted or top-dose-only effect, or another doubt; inactive means no such curve, though single readings can be large or run the other way
Target sequence (P18054 whole entry, looked up): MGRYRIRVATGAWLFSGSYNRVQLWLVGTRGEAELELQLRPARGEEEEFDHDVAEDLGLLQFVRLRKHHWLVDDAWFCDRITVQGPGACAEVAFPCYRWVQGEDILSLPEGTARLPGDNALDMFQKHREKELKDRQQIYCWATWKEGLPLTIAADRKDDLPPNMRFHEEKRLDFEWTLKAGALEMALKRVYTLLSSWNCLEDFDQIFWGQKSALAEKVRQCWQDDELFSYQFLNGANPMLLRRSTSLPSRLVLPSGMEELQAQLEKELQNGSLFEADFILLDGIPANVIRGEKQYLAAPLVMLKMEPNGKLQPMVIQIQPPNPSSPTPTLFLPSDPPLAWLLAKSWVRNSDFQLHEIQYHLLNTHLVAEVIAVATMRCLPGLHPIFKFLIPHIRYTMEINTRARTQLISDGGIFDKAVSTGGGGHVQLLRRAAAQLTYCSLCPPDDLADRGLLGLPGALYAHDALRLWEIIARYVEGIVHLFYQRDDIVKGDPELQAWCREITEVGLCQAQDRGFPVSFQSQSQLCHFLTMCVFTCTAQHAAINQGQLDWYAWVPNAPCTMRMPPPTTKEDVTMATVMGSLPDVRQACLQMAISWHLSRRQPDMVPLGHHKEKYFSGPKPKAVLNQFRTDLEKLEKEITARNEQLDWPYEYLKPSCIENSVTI
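Purified human 12hLO (150 nM final) in 25 mM Hepes, 0.01% Triton X-100, pH 7.0 was preincubated 15 min at room temperature with compound. Then 40 uM arachidonic acid was added, 30 min. Hydroperoxide was read by Fe-XO absorbance ratio 573/405 nm.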
LDHA block – qHTS assay for inhibitors of human lactate dehydrogenase. 0.15% of 480,000 active. purified LDHA, NADH/diaphorase-resazurin fluorescence; stronger effect = lower value. activity change, % (values are at about 110 or 230 µM). AID 1347041, 2019; in the data active means activity change below about -30%; inconclusive means mostly about -25% to -30%
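Enzyme activity of human lactate dehydrogenase 5 (2 nM; 0.06 mM NADH, 0.2 mM pyruvate, 5 min, RT) is measured via a resazurin/diaphorase fluorescence readout of residual NADH.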
KCNH2 3.1 inh – qHTS for Inhibitors of KCHN2 3.1: Mutant qHTS; U2OS KCNH2 3.1, thallium flux FluxOr; stronger effect = lower value; Potassium voltage-gated channel subfamily H member 2, brain isoform KCNH2 3.1 (human); AID 720553, 2013; activity change, % (tested at about 1.8 µM); 0.95% of 340,000 active;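 active means maximum activity change below -70%; inconclusive means maximum activity change from -70% to -50%; inactive means maximum activity change above -50%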;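 further: thallium influx rate constant from kinetic fluorescence after stimulation buffer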
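Normalized rate constant (relative to positive and negative DMSO controls) derived from a 2 min kinetic fluorescence read after stimulation; U2OS cells expressing the 3.1 isoform via virus at 1.77 x 10^8 /mL.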
hERG WT inh – qHTS for Inhibitors of KCHN2 3.1: Wildtype qHTS; U2OS, BacMam KCNH2, thallium flux FluxOr; stronger effect = lower value; activity change, % at 1.84 µM; 0.37% of 340,000 active; Voltage-gated inwardly rectifying potassium channel KCNH2 (Homo sapiens), Q12809;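 active means maximum activity change below -70%; inconclusive means maximum activity change between -70% and -50%; inactive means maximum activity change above -50%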
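U2OS cells were transduced with wild-type KCNH2 virus (2.03 x 10^8 / mL) for 4 h at room temperature, then cultured overnight at 37 C. Thallium flux was read with FluxOr dye. Rate constants were normalized to DMSO controls.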
ClpP mod – qHTS Assay for Activators of ClpP; 1.9% of 340,000 active; ATP-dependent Clp protease proteolytic subunit (Bacillus subtilis (strain 168)), P80244; Potency, µM (highest dose often 57.5 µM); purified B. subtilis ClpP, FRET peptide cleavage, 20 min; active means well fitted falling curve with a large enough effect; inconclusive means small, poorly fitted or top-dose-only effect; inactive means no such curve, though single readings can be large or run the other way; further: the source files actives as falling curves though it sought activators and does not explain the sign; nearly all actives have a fitted effect of over 65% in size
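ClpP 10 microg/mL final, pH 8 Tris/KCl buffer with BSA, glycerol, Tween-20; compound pinned in; FRET-FV substrate; RT 20 min; Ex320/Em430; ΔFRET vs ADEP 5.8 microM, DMSO, no enzyme.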
A number is an active result; 0 = inactive; ? = inconclusive; - = not tested or not shown; ! = repeats disagree; [ ] = another dose, or the depositor's remark. Compounds with a hit are over-represented: about 3% of the library has one in this group of screens.

SMILES	Chronic BCR inh	12-LOX inh	LDHA block	KCNH2 3.1 inh	hERG WT inh	ClpP mod
NC(=O)c1ccccc1NC(=O)NC1CCCCC1	?	0	0	-71.4	0	0
COc1ccc(OC)c(NC(=S)NCc2ccccc2OC)c1	0	?	0	0	0	-
c1ccc2c3c(ccc2c1)-c1cccc2cccc(c12)O3	-	0	0	-	-	-
N#Cc1nc(-c2ccccc2)oc1NCc1ccccc1	-	0	0	-	-	-
O=C1[C@@H]2[C@@H](CN3CN(c4ccccc4)N=C(c4ccccc4)[C@@]23c2ccccc2)C(=O)N1c1ccccc1	-	0	0	0	0	3.55µM
CCN(CC)S(=O)(=O)c1ccc(Cl)c(NC(=S)NC(=O)C2CCCC2)c1	?	16µM	0	0	0	0
CN(C)CCNCC1CCCO1 (stereo not drawn)	-	0	0	-	-	-
COc1ccccc1N1CCN(CC(O)COc2ccc3c(C)cc(=O)oc3c2)CC1 (stereo not drawn)	0	0	0	0	0	16µM
CCOC(=O)C(O)(c1c(C)[nH]c2ccccc12)C(F)(F)F (stereo not drawn)	-	?	0	-	-	-
CN(c1ncnc2c1c(-c1ccccc1)cn2-c1cccc(Cl)c1)C1CCCCC1	0	0	0	-	-	0
COc1ccc(NC(=O)c2sc3cc(C(F)(F)F)cnc3c2-c2cccs2)cc1	0	0	0	-92	0	0
CN(CC(=O)NC1CCCC1)Cc1cccc(C#N)c1	-	0	0	-	-	-
CCCC(C)NC(=O)Nc1cc(C(=O)NC)ccc1C (stereo not drawn)	-	0	0	-	-	-
CC(C)C(=O)Nc1ccc([N+](=O)[O-])cc1	-	0	0	-	-	-
O=C(C[n+]1cc(Br)cc(Br)c1)c1cccc([N+](=O)[O-])c1	0	?	0	-80	0	-
CC(=O)Nc1ccc2c(c1)C(=O)N(C1CCCCC1)C2=O	?	0	0	0	0	25.1µM
COc1ccc(-c2cnc3[nH]cc(CC(=O)N4CCC(OC)CC4)c3c2)cc1	-	0	-	-	-	-
Nc1c(-c2ccccc2)n[nH]c1-c1ccccc1	?	0	0	0	0	28µM
CCN(CC)CCCN(C/C=C/c1ccccc1)C/C=C/c1ccccc1	-	0.708µM	0	-	-	-
CC(Sc1ccc2ccccc2n1)C(=O)Nc1ccc(C(N)=O)cc1 (stereo not drawn)	-	?	0	-	-	-
CCCc1cc(C(N)=O)c(NC(=O)c2ccoc2C)s1	?	32µM	0	0	0	0
COc1cc(-c2csc(C)n2)ccc1O	0	0	0	0	0	0
CC(C)NC(=O)c1cnc2sc(N3CCCCCC3)nn2c1=O	-	?	0	-	-	16µM
CCN1CCN(c2ccc(S(=O)(=O)N3CCCCC3)cc2NC(=O)Cc2ccccc2)CC1	?	16µM!	0	0	0	0
Oc1ccc(-c2csc(-c3ccccc3)n2)cc1O	?	7.1µM	0	0	0	0
SMILES	Chronic BCR inh	12-LOX inh	LDHA block	KCNH2 3.1 inh	hERG WT inh	ClpP mod
O=S1(=O)C=C(Sc2nc3cc(Cl)ccc3o2)c2ccccc21	6.3µM	-	0	0	0	0
CC1CCN(CCCNC2CCCCCC2)CC1	-	0	0	-	-	-
O=C(Nc1ccnn1C1CCN(C/C=C/c2ccccc2)CC1)C1CCCC1	0	0	0	-79.7	0	0
CCCn1ncc(CN2CCC(n3nccc3NC(=O)c3ccccc3Cl)CC2)c1C	0	0	0	?	-87.8	0
Cc1nnc(SCCN2CCOCC2)c2nn(-c3ccccc3F)c(C)c12	0	0	0	0	0	14.1µM
O=C(O)[C@@H](c1ccccc1)N1Cc2ccccc2C1=O	0	39.8µM	0	0	0	0
CCC1(CC)C(=O)C(C)(C)C(=O)OC1c1cccs1 (stereo not drawn)	0	0	0	0	0	28µM
O=C(/C=C/c1ccc(-c2ccccc2Cl)o1)c1ccc(Cl)cc1	-	?	0	-	-	-
O=C(COC(=O)[C@H](Cc1ccccc1)NC(=O)c1ccco1)Nc1ccccc1	0	0	0	0	0	0
CC1CCN(C(=O)Cn2c(-c3cccs3)cc3cc(Cl)ccc32)CC1	-	0	0	-	-	35µM
C=CCn1c(SCC(=O)NC(=O)NC)nnc1C1CCCCC1	0	0	0	0	0	-
CCN(CC)S(=O)(=O)c1ccc(/C=C/C(=O)OCC(=O)C(C)(C)C)cc1	-	0	0	-	-	-
CCOc1ccc2oc(C(=O)OCC(=O)NC(=O)NC3CCCC3)c(C)c2c1	0	0	0	0	0	22.4µM
O=C(NCc1nnc2n1C(C(=O)NCc1ccc(F)cc1)CC2)C1CC1 (stereo not drawn)	-	0[6.33 µM]	-	-	-	-
CN(C)[C@@H]1[C@@H](NC(=O)Cn2cnc3ccsc3c2=O)[C@H]2CCO[C@H]21	-	0	-	-	-	-
Cc1ccccc1OCCSc1nc2ccc(NC(=O)c3cccs3)cc2s1	-	0	0	-	-	14µM
COc1ccc(C)cc1NC(=O)COC(=O)c1ccccc1SCC(=O)N1CCCC1	0	0	0	0	0	28µM
Cc1nc(/C=C/c2ccc(Cl)cc2)sc1C(=O)O	-	?	0	-	-	-
CCN(CC(=O)Nc1ccc(OC(F)F)cc1)C1CCCCC1	0	0	0	-92	0	0
COc1ccc(C2c3c(n(C)c4ccccc34)C(=O)N2CC(=O)Nc2ccc(C)cc2Cl)cc1 (stereo not drawn)	-	?	0	-	-	32µM
CNC(=S)N/N=C/c1cn(Cc2ccc(F)cc2)c2ccccc12	0	28µM	0	0	0	0
NS(=O)(=O)c1ccc(N2CCN(S(=O)(=O)Cc3ccccc3)CC2)nc1	0	0	0	0	0	-
CCN(CC1CCCO1)C(=O)/C=C/c1ccc(C#N)cc1 (stereo not drawn)	-	0	0	-	-	-
CCCNc1c(NC(=O)Nc2cc(Cl)ccc2C)c(=O)oc2ccccc12	-	0	0	-	-	-
Cc1ccc(NC(=O)CSc2ccccc2C(=O)Nc2ccc3c(c2)OCCCO3)cc1	-	10µM	?	-	-	-
O=C1N/C(=N\S(=O)(=O)Cc2ccccc2)S/C1=C/c1cc([N+](=O)[O-])ccc1O	0	0	-37	0	0	0
CN1C[C@@H](NC(=O)Nc2ccc(C(F)(F)F)cc2)C[C@H]1c1nc(-c2ccc(Cl)cc2)no1	-	0	-	-	-	-
N#Cc1nc(Cc2ccccc2)oc1N1CCC(C(N)=O)CC1	0	0	0	0	0	13µM
O=C(Sc1ccc(Cl)cc1)c1ccccn1	-	2.82µM	0	0	0	-
